# Test results from the supplement of paper PMC10849652.
# Of roughly 8,800 targets only a part is listed; those with a hit were picked by preference. About 0.5% of all pairs of compound and target were hits. A number with no mark means an inactive call.
# Tests used:
# Assay in all cases: log2 fold change, soluble protein after heating vs DMSO (PISA); higher = thermal stabilisation; K562 lysate, 10 uM; active = over 0.2 and 3.5 SD of the protein, either way, in both replicates (recomputed)
# [1] = compound: CCN(CCCOc1ccc2c(Nc3cc(CC(=O)Nc4cccc(F)c4)[nH]n3)ncnc2c1)CCOP(=O)(O)O [barasertib]
# In short: (§1)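 To prepare the extract, K562 pellets were dounce-homogenised in PBS pH 7.4 with 1 mM MgCl2, giving crude material at 1 mg/mL protein. This was treated with 10 μM compound for 30 min, then heated in aliquots for 3 min over 48°C-58°C before pooling and addition of NP-40 to 0.5% at 4°C. Centrifugation at 21,000xg for 90 min left soluble protein in the supernatant, which TMTpro 16plex LC-MS/MS quantified with equalised channel sums. Results are log-two fold changes in thermal stability compared with solvent controls, from duplicates.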
# [2] = compound: CC[C@@H]1C(=O)N(C)c2cnc(Nc3ccc(C(=O)NC4CCN(C)CC4)cc3OC)nc2N1C1CCCC1
# In short: as §1
# [3] = compound: CCn1c(C(=O)N(C2CC2)C2CC2)cc2c3c(ncn3C)c(Nc3cc(C)n(C)n3)nc21
# In short: as §1
# [4] = compound: CCn1cc(-c2ccnc3[nH]c(-c4cccc(CN(C)C)c4)cc23)c(-c2ccc(NC(=O)N(C)C)cc2)n1
# In short: as §1
# [5] = compound: CN1CCC(CNc2ccc3ncc(-c4cccc(OC(F)(F)F)c4)n3n2)CC1
# In short: as §1
# [6] = compound: CN1CCN(CCOc2cc(OC3CCOCC3)c3c(Nc4c(Cl)ccc5c4OCO5)ncnc3c2)CC1 [saracatinib]
# In short: as §1
# [7] = compound: CN1CCN(c2nc(C3=C(c4c[nH]c5ccccc45)C(=O)NC3=O)c3ccccc3n2)CC1 [sotrastaurin]
# In short: as §1
# [8] = compound: CN1CC[C@H](c2c(O)cc(O)c3c(=O)cc(-c4ccccc4Cl)oc23)[C@H](O)C1 [alvocidib]
# In short: as §1
# [9] = compound: CN1CCc2c(c3ccccc3n2Cc2ccc(C(=O)NO)cc2)C1 [Tubastatin A]
# In short: as §1
# [10] = compound: CNC(=O)C1=CC=CC=C1NC2=NC(=NC=C2Cl)NC3=C(C=C(C=C3)N4CCOCC4)OC
# In short: as §1
# [11] = compound: CNc1nc(-c2ccc3c(N)n[nH]c3c2)cc(N2C[C@@H](C(=O)NC3CCCCC3)CC[C@H]2C)n1
# In short: as §1
# [12] = compound: COC(=O)N[C@@H](C)CNc1nccc(-c2cn(C(C)C)nc2-c2cc(Cl)cc(NS(C)(=O)=O)c2F)n1 [encorafenib]
# In short: as §1
# [13] = compound: COC(=O)[C@H](CCSC)NC(=O)C1=C(C=C(C=C1)NC[C@H](CS)N)C2=CC=CC=C2
# In short: as §1
# [14] = compound: COc1cc(Nc2ncc3c(n2)-c2ccc(Cl)cc2C(c2c(F)cccc2OC)=NC3)ccc1C(=O)O [alisertib]
# In short: as §1
# [15] = compound: COc1cc2ncnc(Nc3ccc(F)c(Cl)c3)c2cc1OCCCN1CCOCC1 [gefitinib]
# In short: as §1
# [16] = compound: CCCS(=O)(=O)Nc1ccc(F)c(C(=O)c2c[nH]c3ncc(-c4ccc(Cl)cc4)cc23)c1F [vemurafenib]
# In short: as §1
# [17] = compound: CNC(=O)c1ccc(Nc2ncc(C(F)(F)F)c(NCc3nccnc3N(C)S(C)(=O)=O)n2)cc1 [defactinib]
# In short: as §1
# [18] = compound: CCCS(=O)(=O)Nc1ccc(F)c(C(=O)c2c[nH]c3ncc(Cl)cc23)c1F
# In short: as §1
# [19] = compound: CC[C@@H]1C(=O)N(C)c2cnc(Nc3ccc(C(=O)N[C@H]4CC[C@H](N5CCN(CC6CC6)CC5)CC4)cc3OC)nc2N1C(C)C [volasertib]
# In short: as §1
# [20] = compound: COc1cc2nc(-c3cc(F)ccc3O)nc(N[C@@H]3CNC[C@H]3C(C)(C)O)c2cc1OC
# In short: as §1
# Chain of UniProt Q05397 (Q05397 whole entry, looked up): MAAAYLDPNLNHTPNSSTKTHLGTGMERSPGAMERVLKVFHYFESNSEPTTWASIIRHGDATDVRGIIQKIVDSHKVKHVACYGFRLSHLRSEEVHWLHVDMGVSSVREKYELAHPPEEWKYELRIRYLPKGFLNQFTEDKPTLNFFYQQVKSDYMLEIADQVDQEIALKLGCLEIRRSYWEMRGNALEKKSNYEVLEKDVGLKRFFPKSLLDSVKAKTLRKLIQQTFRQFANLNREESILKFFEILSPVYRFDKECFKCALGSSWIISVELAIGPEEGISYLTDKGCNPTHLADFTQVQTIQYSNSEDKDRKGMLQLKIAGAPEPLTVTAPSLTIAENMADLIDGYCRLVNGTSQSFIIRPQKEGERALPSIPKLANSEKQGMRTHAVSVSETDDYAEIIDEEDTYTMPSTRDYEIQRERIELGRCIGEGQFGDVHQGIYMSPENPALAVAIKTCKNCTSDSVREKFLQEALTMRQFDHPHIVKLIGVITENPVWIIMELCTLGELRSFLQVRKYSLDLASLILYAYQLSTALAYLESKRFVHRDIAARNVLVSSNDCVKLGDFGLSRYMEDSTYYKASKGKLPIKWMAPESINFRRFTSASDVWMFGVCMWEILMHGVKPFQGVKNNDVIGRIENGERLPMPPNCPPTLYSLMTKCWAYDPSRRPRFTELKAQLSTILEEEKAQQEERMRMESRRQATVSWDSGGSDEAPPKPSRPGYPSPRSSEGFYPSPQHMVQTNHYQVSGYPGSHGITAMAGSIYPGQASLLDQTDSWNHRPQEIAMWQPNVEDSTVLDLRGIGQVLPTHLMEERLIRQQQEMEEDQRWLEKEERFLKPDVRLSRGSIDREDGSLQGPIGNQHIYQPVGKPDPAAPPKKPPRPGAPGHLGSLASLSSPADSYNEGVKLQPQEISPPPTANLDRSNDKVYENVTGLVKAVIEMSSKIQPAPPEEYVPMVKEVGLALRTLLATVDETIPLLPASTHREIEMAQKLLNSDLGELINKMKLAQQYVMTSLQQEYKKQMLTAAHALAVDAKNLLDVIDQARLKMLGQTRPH
# Chain of UniProt Q9Y570 (Q9Y570 whole entry, looked up): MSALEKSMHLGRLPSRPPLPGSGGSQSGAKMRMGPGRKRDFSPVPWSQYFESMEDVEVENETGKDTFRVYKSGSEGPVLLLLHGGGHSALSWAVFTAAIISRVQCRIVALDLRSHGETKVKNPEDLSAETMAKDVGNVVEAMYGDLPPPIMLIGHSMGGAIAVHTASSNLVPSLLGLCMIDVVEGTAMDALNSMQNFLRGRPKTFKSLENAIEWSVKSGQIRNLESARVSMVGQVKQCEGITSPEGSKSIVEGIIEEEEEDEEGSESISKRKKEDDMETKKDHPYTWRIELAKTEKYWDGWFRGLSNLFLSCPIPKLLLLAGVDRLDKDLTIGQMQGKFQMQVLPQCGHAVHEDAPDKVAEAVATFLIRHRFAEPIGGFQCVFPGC
# Chain of UniProt O60927 (O60927 whole entry, looked up): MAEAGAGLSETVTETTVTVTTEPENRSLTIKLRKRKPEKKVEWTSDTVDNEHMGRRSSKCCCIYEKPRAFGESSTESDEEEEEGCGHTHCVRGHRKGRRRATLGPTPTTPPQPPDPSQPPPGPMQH
# Chain of UniProt P78364 (P78364 whole entry, looked up): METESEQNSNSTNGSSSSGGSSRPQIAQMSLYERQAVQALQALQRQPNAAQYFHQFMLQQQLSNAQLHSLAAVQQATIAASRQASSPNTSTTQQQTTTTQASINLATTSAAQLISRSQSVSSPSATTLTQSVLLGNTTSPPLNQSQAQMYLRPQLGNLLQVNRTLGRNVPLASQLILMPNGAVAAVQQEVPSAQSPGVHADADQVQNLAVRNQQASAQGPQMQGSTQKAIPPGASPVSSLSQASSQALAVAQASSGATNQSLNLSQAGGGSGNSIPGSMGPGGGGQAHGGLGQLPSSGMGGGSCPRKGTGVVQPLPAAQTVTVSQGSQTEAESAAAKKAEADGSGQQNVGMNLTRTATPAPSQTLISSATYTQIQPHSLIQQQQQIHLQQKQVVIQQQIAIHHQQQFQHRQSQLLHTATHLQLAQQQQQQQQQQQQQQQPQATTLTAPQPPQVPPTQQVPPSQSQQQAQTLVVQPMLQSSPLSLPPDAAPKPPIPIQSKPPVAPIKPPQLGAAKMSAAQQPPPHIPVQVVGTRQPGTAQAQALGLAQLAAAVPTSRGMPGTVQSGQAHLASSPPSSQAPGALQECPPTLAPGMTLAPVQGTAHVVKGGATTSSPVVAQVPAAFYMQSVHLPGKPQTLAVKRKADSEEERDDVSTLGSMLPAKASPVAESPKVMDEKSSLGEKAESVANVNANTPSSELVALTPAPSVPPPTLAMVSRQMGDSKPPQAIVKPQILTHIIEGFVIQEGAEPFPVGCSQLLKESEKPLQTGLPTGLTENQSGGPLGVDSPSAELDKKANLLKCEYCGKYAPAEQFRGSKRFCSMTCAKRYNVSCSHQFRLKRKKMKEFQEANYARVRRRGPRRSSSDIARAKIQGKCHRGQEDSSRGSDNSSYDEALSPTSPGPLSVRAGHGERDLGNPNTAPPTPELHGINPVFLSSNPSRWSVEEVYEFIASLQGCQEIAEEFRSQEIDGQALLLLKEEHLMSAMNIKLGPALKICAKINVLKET
# Chain of UniProt O75928 (O75928 whole entry, looked up): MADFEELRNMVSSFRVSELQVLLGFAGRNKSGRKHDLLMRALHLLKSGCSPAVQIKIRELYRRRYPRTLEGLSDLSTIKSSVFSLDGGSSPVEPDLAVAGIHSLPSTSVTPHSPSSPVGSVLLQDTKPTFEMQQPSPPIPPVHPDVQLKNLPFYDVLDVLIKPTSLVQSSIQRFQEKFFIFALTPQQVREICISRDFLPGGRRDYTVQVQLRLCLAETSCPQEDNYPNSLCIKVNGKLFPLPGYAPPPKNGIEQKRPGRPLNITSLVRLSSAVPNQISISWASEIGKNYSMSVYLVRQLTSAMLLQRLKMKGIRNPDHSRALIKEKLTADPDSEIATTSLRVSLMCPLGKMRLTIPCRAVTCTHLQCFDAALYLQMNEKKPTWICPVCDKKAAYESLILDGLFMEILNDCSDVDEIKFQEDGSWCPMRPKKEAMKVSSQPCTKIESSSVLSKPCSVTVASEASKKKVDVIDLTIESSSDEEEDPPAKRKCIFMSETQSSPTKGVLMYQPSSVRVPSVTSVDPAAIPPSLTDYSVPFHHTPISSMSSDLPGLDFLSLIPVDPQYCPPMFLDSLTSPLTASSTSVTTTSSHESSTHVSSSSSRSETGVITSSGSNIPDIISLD
# Chain of UniProt Q99755 (Q99755 whole entry, looked up): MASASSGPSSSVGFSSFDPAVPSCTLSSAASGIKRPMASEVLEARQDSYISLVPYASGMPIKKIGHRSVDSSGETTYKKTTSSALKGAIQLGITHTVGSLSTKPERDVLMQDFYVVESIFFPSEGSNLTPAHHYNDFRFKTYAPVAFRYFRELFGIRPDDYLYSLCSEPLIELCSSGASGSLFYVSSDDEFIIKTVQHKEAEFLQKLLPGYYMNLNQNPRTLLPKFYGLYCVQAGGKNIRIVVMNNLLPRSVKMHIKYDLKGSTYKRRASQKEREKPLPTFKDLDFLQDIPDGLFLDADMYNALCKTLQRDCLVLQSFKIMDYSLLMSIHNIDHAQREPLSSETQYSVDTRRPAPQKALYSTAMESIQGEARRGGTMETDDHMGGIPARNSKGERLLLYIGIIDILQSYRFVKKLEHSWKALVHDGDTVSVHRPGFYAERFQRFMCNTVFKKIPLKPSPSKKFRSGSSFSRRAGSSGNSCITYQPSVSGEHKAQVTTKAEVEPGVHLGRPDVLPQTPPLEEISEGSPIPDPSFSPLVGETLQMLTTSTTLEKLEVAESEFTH
# Chain of UniProt Q9BRQ0 (Q9BRQ0 whole entry, looked up): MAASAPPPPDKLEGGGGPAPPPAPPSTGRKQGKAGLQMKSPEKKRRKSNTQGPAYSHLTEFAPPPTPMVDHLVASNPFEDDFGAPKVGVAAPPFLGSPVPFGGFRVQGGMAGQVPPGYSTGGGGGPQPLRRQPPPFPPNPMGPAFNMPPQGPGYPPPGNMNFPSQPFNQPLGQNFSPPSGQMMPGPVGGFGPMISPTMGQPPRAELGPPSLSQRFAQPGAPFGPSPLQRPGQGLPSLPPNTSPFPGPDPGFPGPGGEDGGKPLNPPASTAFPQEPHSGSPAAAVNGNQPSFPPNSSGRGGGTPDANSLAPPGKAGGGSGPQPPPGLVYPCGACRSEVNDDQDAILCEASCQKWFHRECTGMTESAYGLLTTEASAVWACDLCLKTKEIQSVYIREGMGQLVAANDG
# Chain of UniProt P60673 (P60673 whole entry, looked up): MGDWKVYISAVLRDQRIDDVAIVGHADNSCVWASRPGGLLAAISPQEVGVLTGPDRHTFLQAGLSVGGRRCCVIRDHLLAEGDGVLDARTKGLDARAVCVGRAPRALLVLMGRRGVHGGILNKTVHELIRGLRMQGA
# Chain of UniProt Q9BSG0 (Q9BSG0 whole entry, looked up): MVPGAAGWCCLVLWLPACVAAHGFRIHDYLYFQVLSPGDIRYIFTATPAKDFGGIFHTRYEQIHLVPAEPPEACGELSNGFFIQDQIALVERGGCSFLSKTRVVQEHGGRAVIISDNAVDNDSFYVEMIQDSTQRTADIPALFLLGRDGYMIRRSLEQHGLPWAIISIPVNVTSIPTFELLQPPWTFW
# Chain of UniProt Q9BY49 (Q9BY49 whole entry, looked up): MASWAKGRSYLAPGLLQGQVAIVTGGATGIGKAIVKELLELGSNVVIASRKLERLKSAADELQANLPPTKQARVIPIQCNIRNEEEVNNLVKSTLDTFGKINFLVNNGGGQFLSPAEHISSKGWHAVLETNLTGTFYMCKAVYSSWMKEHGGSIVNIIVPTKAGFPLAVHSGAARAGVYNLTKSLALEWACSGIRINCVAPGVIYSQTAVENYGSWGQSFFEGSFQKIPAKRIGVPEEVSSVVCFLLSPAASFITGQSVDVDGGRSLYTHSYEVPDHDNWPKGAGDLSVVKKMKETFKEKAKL
# Chain of UniProt P06454 (P06454 whole entry, looked up): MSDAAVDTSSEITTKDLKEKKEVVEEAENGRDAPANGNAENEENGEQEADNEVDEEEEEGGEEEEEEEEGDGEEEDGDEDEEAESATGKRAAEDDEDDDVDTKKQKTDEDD
target,measurement,setting,value
PYGO2 (UniProt Q9BRQ0),log2 fold change,[1],0.036
same,log2 fold change,[2],-0.106
same,log2 fold change,[3],0
same,log2 fold change,[4],-0.044
same,log2 fold change,[5],0.042
same,log2 fold change,[6],0.07
same,log2 fold change,[7],-0.022
same,log2 fold change,[8],0.01
same,log2 fold change,[9],-0.019
same,log2 fold change,[10],0.032
same,log2 fold change,[11],0.131
same,log2 fold change,[12],-0.031
same,log2 fold change,[13],-0.121
same,log2 fold change,[14],-0.011
same,log2 fold change,[15],-0.026
"PPT2, A0A140T9Y1",log2 fold change,[14],-0.144
same,log2 fold change,[15],0.006
PIAS2 (UniProt O75928),log2 fold change,[16],-0.263
same,log2 fold change,[2],-0.026
same,log2 fold change,[3],0.003
same,log2 fold change,[6],0.044
same,log2 fold change,[7],-0.033
same,log2 fold change,[9],-0.092
same,log2 fold change,[10],0.006
same,log2 fold change,[17],-0.348
same,log2 fold change,[11],-0.002
same,log2 fold change,[12],0.006
same,log2 fold change,[13],-0.041
same,log2 fold change,[14],-0.021
same,log2 fold change,[15],-0.091
PHC1 (UniProt P78364),log2 fold change,[16],0.042
same,log2 fold change,[1],0.034
same,log2 fold change,[2],0.097
same,log2 fold change,[6],0.066
same,log2 fold change,[7],-0.354
same,log2 fold change,[17],0.005
same,log2 fold change,[11],0.184
same,log2 fold change,[12],0.059
same,log2 fold change,[13],-0.062
same,log2 fold change,[14],-0.017
same,log2 fold change,[15],-0.101
POLR2F (UniProt U3KPV3),log2 fold change,[2],0.13
same,log2 fold change,[6],-0.051
same,log2 fold change,[11],-0.059
same,log2 fold change,[12],0.177
same,log2 fold change,[13],-0.182
PFN1 (UniProt I3L3D5),log2 fold change,[18],-0.142
same,log2 fold change,[1],0.241
same,log2 fold change,[2],-0.01
same,log2 fold change,[19],-0.107
same,log2 fold change,[3],-0.067
same,log2 fold change,[4],0.924 (active)
same,log2 fold change,[5],-0.135
same,log2 fold change,[8],0.045
same,log2 fold change,[9],-0.01
same,log2 fold change,[12],0.157
same,log2 fold change,[13],0.058
same,log2 fold change,[14],0.028
same,log2 fold change,[20],-0.195
same,log2 fold change,[15],0.062
PRRG1 (UniProt O14668),log2 fold change,[3],0.052
same,log2 fold change,[9],-0.032
"PHGDH, A0A286YFE1",log2 fold change,[18],0.158
same,log2 fold change,[1],0.364
same,log2 fold change,[19],0.083
same,log2 fold change,[6],-0.318
same,log2 fold change,[11],-0.19
same,log2 fold change,[20],-0.114
PTK2 isoform 2 (UniProt Q05397),log2 fold change,[18],-0.101
same,log2 fold change,[1],0.05
same,log2 fold change,[2],-0.076
same,log2 fold change,[19],-0.387
same,log2 fold change,[6],-0.063
same,log2 fold change,[10],0.003
same,log2 fold change,[11],0.018
same,log2 fold change,[12],-0.058
same,log2 fold change,[13],-0.129
same,log2 fold change,[20],0.053
PIP5K1A (UniProt Q99755),log2 fold change,[18],0.029
same,log2 fold change,[1],0.108
same,log2 fold change,[19],0.07
same,log2 fold change,[3],-0.041
same,log2 fold change,[4],0.027
same,log2 fold change,[5],-0.514 (active)
same,log2 fold change,[6],0.107
same,log2 fold change,[7],-0.018
same,log2 fold change,[8],0.077
same,log2 fold change,[9],-0.043
same,log2 fold change,[10],0.027
same,log2 fold change,[11],-0.074
same,log2 fold change,[14],-0.121
same,log2 fold change,[20],-0.023
same,log2 fold change,[15],-0.024
PTMA isoform 2 (UniProt P06454),log2 fold change,[1],-0.09
PICALM (UniProt H0YCY1),log2 fold change,[10],-0.018
PHOSPHO2 (UniProt C9JD35),log2 fold change,[2],-0.432
same,log2 fold change,[7],-0.027
same,log2 fold change,[12],0.018
same,log2 fold change,[13],-0.36
PPME1 (UniProt Q9Y570),log2 fold change,[18],-0.042
same,log2 fold change,[1],0.026
same,log2 fold change,[2],0.104
same,log2 fold change,[19],-0.012
same,log2 fold change,[6],-0.043
same,log2 fold change,[10],0.125
same,log2 fold change,[11],-0.065
same,log2 fold change,[12],-0.029
same,log2 fold change,[13],-0.059
same,log2 fold change,[20],0.014
PPP1R11 (UniProt O60927),log2 fold change,[18],0.069
same,log2 fold change,[1],-0.04
same,log2 fold change,[2],0.153
same,log2 fold change,[19],0.046
same,log2 fold change,[3],-0.101
same,log2 fold change,[4],0.16
same,log2 fold change,[5],-0.067
same,log2 fold change,[6],-0.05
same,log2 fold change,[7],0.001
same,log2 fold change,[8],0.048
same,log2 fold change,[9],0.077
same,log2 fold change,[10],0.011
same,log2 fold change,[11],-0.001
same,log2 fold change,[12],0.051
same,log2 fold change,[13],-0.027
same,log2 fold change,[14],-0.081
same,log2 fold change,[20],-0.041
same,log2 fold change,[15],-0.09
PFN3 (UniProt P60673),log2 fold change,[16],0.059
same,log2 fold change,[18],0
same,log2 fold change,[2],0.112
same,log2 fold change,[19],0.056
same,log2 fold change,[4],-0.706 (active)
same,log2 fold change,[5],0.109
same,log2 fold change,[7],0.042
same,log2 fold change,[8],-0.182
same,log2 fold change,[17],-0.109
same,log2 fold change,[12],0.125
same,log2 fold change,[13],-0.28
same,log2 fold change,[14],-0.047
same,log2 fold change,[20],0.154
same,log2 fold change,[15],0.075
PPP2CA (UniProt E7ESG8),log2 fold change,[14],0.139
same,log2 fold change,[15],-0.034
PCBP2 (UniProt F8VRH0),log2 fold change,[18],-0.035
same,log2 fold change,[19],-0.058
same,log2 fold change,[3],-0.138
same,log2 fold change,[4],-0.033
same,log2 fold change,[5],-0.047
same,log2 fold change,[7],-0.066
same,log2 fold change,[8],-0.1
same,log2 fold change,[9],0.067
same,log2 fold change,[10],-0.123
same,log2 fold change,[14],0.231
same,log2 fold change,[20],0.096
same,log2 fold change,[15],0.045
PDE4DIP (UniProt E9PS60),log2 fold change,[16],-0.014
same,log2 fold change,[2],0.017
same,log2 fold change,[4],-0.942 (active)
same,log2 fold change,[5],0.153
same,log2 fold change,[6],0.067
same,log2 fold change,[7],0.137
same,log2 fold change,[8],-0.111
same,log2 fold change,[10],-0.02
same,log2 fold change,[17],0.056
same,log2 fold change,[11],-0.089
same,log2 fold change,[12],-0.059
same,log2 fold change,[13],-0.039
same,log2 fold change,[14],0.013
same,log2 fold change,[15],0.005
PECR (UniProt Q9BY49),log2 fold change,[2],0.023
same,log2 fold change,[12],0.101
same,log2 fold change,[13],-0.184
PRADC1 (UniProt Q9BSG0),log2 fold change,[18],0.011
same,log2 fold change,[1],-0.509 (active)
same,log2 fold change,[19],0.074
same,log2 fold change,[3],-0.05
same,log2 fold change,[4],0.057
same,log2 fold change,[5],0.101
same,log2 fold change,[6],0.054
same,log2 fold change,[7],-0.015
same,log2 fold change,[8],-0.141
same,log2 fold change,[9],0.04
same,log2 fold change,[10],-0.126
same,log2 fold change,[11],0.059
same,log2 fold change,[14],0.109
same,log2 fold change,[20],0.212
same,log2 fold change,[15],-0.071
PRIMPOL (UniProt Q96LW4),log2 fold change,[16],-0.02
same,log2 fold change,[1],-0.083
same,log2 fold change,[2],-0.095
same,log2 fold change,[3],0.011
same,log2 fold change,[6],0.014
same,log2 fold change,[7],0.089
same,log2 fold change,[9],-0.159
same,log2 fold change,[10],0.036
same,log2 fold change,[17],0.076
same,log2 fold change,[11],0.071
same,log2 fold change,[12],0.055
same,log2 fold change,[13],-0.37
same,log2 fold change,[14],-0.113
same,log2 fold change,[15],0.045
PRG4 (UniProt Q92954),log2 fold change,[18],-0.038
same,log2 fold change,[1],0.332
same,log2 fold change,[19],0.054
same,log2 fold change,[3],-0.03
same,log2 fold change,[4],-0.179
same,log2 fold change,[5],0.229
same,log2 fold change,[6],0.009
same,log2 fold change,[7],-0.02
same,log2 fold change,[8],-0.826 (active)
same,log2 fold change,[9],0.103
same,log2 fold change,[11],0.204
same,log2 fold change,[14],-0.045
same,log2 fold change,[20],0.093
same,log2 fold change,[15],-0.076
PLXND1 (UniProt Q9Y4D7),log2 fold change,[1],0.045
same,log2 fold change,[3],-0.214
same,log2 fold change,[6],0.018
same,log2 fold change,[7],0.012
same,log2 fold change,[9],0.111
same,log2 fold change,[10],0.015
same,log2 fold change,[11],-0.123
same,log2 fold change,[14],0.046
same,log2 fold change,[15],0.313
